In all, about 85,000 compounds went through this assay and about 5,100 (6%) were called active. What follows is part of a selection rich in actives, with near analogues and random picks from the rest. A number with no mark means an inactive call.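 How the source made its calls: active means viability at or below 40%; inactive means viability above 40%.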
Test: proliferation blockers of H69AR lung cancer cells, primary screen, cell-based, human, 86K library (AID 598);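 further: multidrug resistant small cell line overexpressing MRP-1 efflux transporter; 100% = mean luminescence of untreated control wells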
Settings: H69AR lung tumor viability, ATP luminescence, 72 h; at 10 µM; active compounds read low

SMILES | viability
CN1C(=O)C(CC(N)=O)N(NC(=O)c2ccc(Cl)cc2)C1=S (centres undefined) | 98%
O=C(Nn1cc(C(=O)N2CCN(c3ccccc3F)CC2)c2ccccc2c1=O)c1cnccn1 | 34.7% (active)
Oc1c(C(c2ccccn2)N2CCOCC2)ccc2cccnc12 (centres undefined) | 79.3%
O=C(Cn1cnc2c(nnn2Cc2ccc(F)cc2)c1=O)NCc1ccc2c(c1)OCO2 | 95.8%
Cc1noc(/C=C/c2ccco2)c1S(=O)(=O)N1CCC(C(=O)N2CCc3ccccc32)CC1 | 81.4%
OC(CN1C2=NCCCN2c2ccccc21)c1ccc(Br)cc1 (centres undefined) | 86.5%
O=C(Cn1nc(C(F)(F)F)c2c1CCC2)NCc1ccc(F)cc1 | 104%
CCC1(C)Cc2c(sc3nc4n(c(=O)c23)CCCS4)CO1 (centres undefined) | 93.3%
CCn1c(/C=C/c2ccc([N+](=O)[O-])o2)nc2ccccc2c1=O | 6.55% (active)
Cc1ccc(-c2noc(CC(c3ccccc3)c3ccccc3)n2)cc1 | 97.1%
CCOC(=O)C1=C(CN2CCc3ccccc32)NC(=O)NC1c1cccc([N+](=O)[O-])c1 (centres undefined) | 16.4% (active)
CCn1c(=O)c(=O)n(CC)c2cc(S(=O)(=O)N3CCc4ccccc43)ccc21 | 27.2% (active)
C=C(C)CSc1nnc(-c2ccc(C)cc2)n1N | 99.4%
O=C(NC1=NCCS1)c1ccc(Cl)s1 | 93.3%
COc1ccc(C2C(C(=O)N3CCN(c4ccc(OC)cc4)CC3)c3ccccc3C(=O)N2C)cc1 (centres undefined) | 32.2% (active)
CCc1c(O)cc2n(c1=O)-c1ccccc1C2(C)C | 91.5%
CCc1c(C)nc2cc(-c3cccs3)[nH]n2c1=O | 91.8%
Cc1cc(NC(=O)Cn2nc(C(F)(F)F)c3c2CCCC3)no1 | 35.8% (active)
COc1ccc(C2C(C(C)=O)=C(O)C(=O)N2Cc2cccnc2)cc1 (centres undefined) | 99.2%
Cn1cc(S(=O)(=O)N2CCN(c3ccc(F)cc3)CC2)c(=O)n(C)c1=O | 91.4%
CCn1c(CNC(=O)c2ccccc2)nnc1SCC(=O)N1CCN(c2ccccc2)CC1 | 90.4%
CCOC(=O)N1CCN(S(=O)(=O)c2ccc(C(=O)Nc3ccc(F)cc3F)cc2)CC1 | 20.4% (active)
Cc1ccc(-c2noc(CSc3nnc(-c4ccncc4)n3-c3ccc(F)cc3)n2)cc1 | 27.9% (active)
Cc1ccc(OC(=O)c2ccccc2C(=O)OCC(F)(F)C(F)F)cc1 | 99.1%
COc1ccc(/C(O)=C2\C(=O)C(=O)N(Cc3ccco3)C2c2ccc(OC)cc2OC)cc1 (centres undefined) | 97.1%
CCOC(=O)c1ccc(COC(=O)CCc2nc(-c3ccccc3)c(-c3ccccc3)o2)cc1 | 71.5%

SMILES | viability
COC(=O)C1=C(C(=O)c2ccc(C)cc2)C(c2ccccc2)n2nnnc2N1 (centres undefined) | 93.9%
COc1ccc(C2=NOC3(CC(=O)N(c4ccc(C)cc4)C3=O)C2)cc1 (centres undefined) | 98.4%
O=c1c2ccccc2nnn1CSc1nc2sc3c(c2c(=O)n1CC1CCCO1)CCC3 (centres undefined) | 54.9%
COC(=O)c1cc(OC)ccc1-c1ccc(OC)cc1 | 29.3% (active)
Cc1nnc(C)n1/N=C/c1ccc(C(C)C)cc1 | 106%
O=C(/C=C/c1ccc(Cl)cc1Cl)c1cccnc1 | 0.85% (active)
CC(C)OC(=O)CN1C(=O)c2ccccc2C1=O | 98%
Cn1c2c(c(=O)n(C)c1=O)C(c1cccc([N+](=O)[O-])c1)Nc1ccccc1O2 (centres undefined) | 88.5%
CCOC(=O)Nc1sc(C(=O)N(C)C)c(C)c1C(=O)OCC | 84.2%
O=C(Nc1nncs1)c1cccc(S(=O)(=O)N2CCCCC2)c1 | 94.8%
O=C(COC(=O)C12CC3CC(CC(C3)C1)C2)NCc1ccco1 | 83.8%
COCCn1c(=S)[nH]c2cc(C(=O)NCCc3ccc(OC)c(OC)c3)ccc2c1=O | 78.1%
COc1ccc(C(=O)NC(=O)CSc2nnc(-c3ccco3)n2-c2ccccc2)cc1 | 95.2%
Cc1nnc(SCC(=O)NCc2ccccc2)s1 | 96.4%
CCC(c1nnnn1Cc1ccco1)N(CCc1ccccc1)Cc1cc2ccc(OC)cc2[nH]c1=O (centres undefined) | 23.2% (active)
CCOC(=O)N1CCC(N(CCOC)C(=O)Nc2ccc(C)c(C)c2)CC1 | 44.7%
OC(C#CCN1CCOCC1)(c1ccccc1)C1CCCCC1 (centres undefined) | 79.2%
CC(C)=C1SC(N2CCN(c3cccc(C)c3)CC2)=NC1=O | 96.9%
CCOc1ccc(C2C(C(=O)O)c3ccccc3C(=O)N2CCN2CCOCC2)cc1 (centres undefined) | 85.1%
CCCCCCSc1nsc(N)n1 | 82.7%
Cn1ccs/c1=N\S(=O)(=O)c1ccc(C(C)(C)C)cc1 | 89.4%
C=C(C)CNC(=S)/N=c1\scc(C)n1CC | 91.2%
CC1=CC(C)(C)Nc2ccc(OC(=O)CN3C(=O)C4CCCCC4C3=O)cc21 (centres undefined) | 0.5% (active)
CC(C)(C)n1nnnc1C(c1ccc(Cl)cc1)N1CCSCC1 (centres undefined) | 82.5%
CC(=O)N1CCCc2cc(S(=O)(=O)CCC(=O)N3CCN(c4ccccc4)CC3)ccc21 | 86.6%
CC(=O)c1ccc(S(=O)(=O)N2CCN(c3nc4c(C)c(C)ccc4cc3C#N)CC2)cc1 | 36% (active)

SMILES | viability
O=C(COc1cc(Cl)c(Cl)cc1Cl)NC(=O)NC1CCCC1 | 90.7%
Cn1c(C(=O)NCCN2CCc3ccccc3C2)cc2c(=O)[nH]c3ccccc3c21 | 61.7%
CCOC(=O)c1cnc(SCC(=O)NCc2ccco2)nc1N | 91.3%
CCOC(=O)c1c(N=CN(C)C)c(C#N)c2n1CCCC2 | 90.8%
C=CCO/N=C(\C)c1c(O)c(C)c(-c2ccccc2)n(-c2ccccc2)c1=O | 96.7%
CN(Cc1nc2ccccc2c(=O)[nH]1)Cc1cc(=O)oc2ccc3ccccc3c12 | 91%
O=S(=O)(c1ccc(Br)cc1)n1ccc2ccccc21 | 8.36% (active)
Cc1cccc(C(=O)N2CCCN(C(=O)c3cccc(C)c3)CC2)c1 | 94.6%
Cc1cc(C)n(C(=O)CCNC(=O)c2ccccc2Cl)n1 | 104%
O=C(C(NS(=O)(=O)c1cccc2nsnc12)c1ccccc1)N1CCN(c2ccccc2)CC1 (centres undefined) | 52.6%
COc1cc(OC)c(NC(=O)c2ccc(Br)o2)cc1Cl | 58.5%
CCOc1ccccc1NC(=O)Nc1cc(OC)ccc1OC | 93.8%
CCOC(=O)c1ccc(N2C(=O)CC(N(C)Cc3ccccc3)C2=O)cc1 (centres undefined) | 93.7%
O=C(NCc1ccco1)C1(c2ccc(Cl)cc2)CCCC1 | 96.8%
CCOc1ccc(C(O)Cn2c(=N)n(CCN3CCCCC3)c3ccccc32)cc1 (centres undefined) | 44.7%
Cc1nnc(OCC(=O)NCCC2=CCCCC2)c2ccccc12 | 101%
O=C(NCCN1CCN(Cc2ccccc2)CC1)c1cc2c(=O)[nH]c3ccccc3c2s1 | 1.91% (active)
Cc1ccc(S(=O)(=O)N(C)C2(C)CCS(=O)(=O)C2)cc1 (centres undefined) | 109%
Cc1ccc(Nc2nnc(SCc3ccccc3)s2)cc1 | 98.2%
Cc1nc2cc(NC(=O)NCc3ccccc3)ccc2o1 | 95.1%
COc1cc(NS(=O)(=O)c2ccc(NC(C)=O)cc2)cc(OC)c1 | 90.3%
COc1ccc(-c2oc(/N=C/N3CCCC3)c(C#N)c2-c2ccc(OC)cc2)cc1 | 99.1%
O=C(CSc1nc2cc3c(cc2c(=O)n1CCC1=CCCCC1)OCO3)NCc1ccco1 | 36.1% (active)
CC1(C)Cc2c(sc3nc(SCC(=O)NCc4ccccc4)n(-c4ccccc4)c(=O)c23)CS1 | 24.1% (active)
CCCn1c(=O)c2ccccc2n2c(SCC(=O)/C(C#N)=C(\C)N)nnc12 | 79.8%
C=C(C)COc1ccc(-c2n[nH]c(C)c2-c2ccccc2)c(O)c1 | 95.5%

SMILES | viability
CCC(O)CNc1nc(-n2nc(C)cc2C)nc2sc3c(c12)CC(C)(C)OC3 (centres undefined) | 44.6%
CCOC(=O)N1CCN(C(=O)COc2ccc(Br)cc2)CC1 | 104%
Cc1cc(NC(=O)CS(=O)(=O)c2cn(C)c3ccccc23)no1 | 78.6%
CC1(C)CC(=O)C=C(N2CCCC2)C1 | 95.2%
CCOC(=O)C1=C(CN2CCc3ccccc32)NC(=O)NC1c1ccc(Cl)cc1 (centres undefined) | 48.1%
CCOc1ccc(NC(=O)c2ccccc2NS(C)(=O)=O)cc1 | 94.1%
CCc1c(O)nc(SCC(=O)Nc2ccccc2)n(C(C)CC)c1=O (centres undefined) | 74.6%
CCC(=O)NC(Nc1cc(C)ccn1)(C(F)(F)F)C(F)(F)F | 99%
COC(=O)Cn1nc(-c2ccccc2)c2cc(Cl)ccc21 | 98.3%
COc1ccc(C(=O)N2CC3(C)CC2CC(C)(C)C3)cc1OC (centres undefined) | 88.7%
CCCCOc1ccc(N(CC(=O)NCC2CCCO2)C(=O)CCC(=O)Nc2cc(C)ccn2)cc1 (centres undefined) | 102%
OC(COc1ccc2c(c1)CCC2)CN1CCN(c2cccc(Cl)c2)CC1 (centres undefined) | 75%
CCCCNC(=O)CCNC(=O)c1ccc(C(C)(C)C)cc1 | 102%
Cc1ccsc1C(C(=O)NC1CCCCC1)N(C(=O)Cc1cccs1)C1CC1 (centres undefined) | 25.5% (active)
Cc1nc2c(c(=O)n1Cc1ccco1)c1nc3ccccc3nc1n2Cc1ccccc1 | 11.2% (active)
Cc1cc(S(=O)(=O)NC2CCCCC2)ccc1OCC(=O)NCc1cccnc1 | 107%
COc1ccccc1C(=O)N1CC2(C)CC1CC(C)(C)C2 (centres undefined) | 84.2%
CCOC(=O)c1cnn(Cc2ccccc2Cl)c1N | 96.2%
COc1ccc(Nc2cc(=O)oc3ccccc23)cc1 | 18.4% (active)
CCOC(=O)N1CCC(Nc2c(NCCCN3CCN(CC)CC3)c(=O)c2=O)CC1 | 112%
C=CCn1c(SCCOc2ccc(OC)cc2)nnc1C(NC(=O)c1ccc(OC)cc1)C(C)C (centres undefined) | 64%
O=c1c(-c2ccc3c(c2)OCCO3)c(C(F)(F)F)oc2cc(O)cc(O)c12 | 39% (active)
COc1cc(C)c(C(C)C)cc1S(=O)(=O)n1ccnc1 | 101%
Fc1ccc(-n2c(Cc3ccccc3)nnc2SCc2nc(-c3ccc(Cl)cc3)no2)cc1 | 90.9%
Clc1ccc(COn2c(-c3ccc(Cl)cc3Cl)nc3ncccc32)cc1 | 56.5%
O=C(c1cccc(N2CCCC2=O)c1)N1CCOCC1 | 110%

Source: PubChem BioAssay AID598 (SRMLSC, 2007)
